Data published in PubChem BioAssay (EPA / NIEHS).
“And” between values parts separate entries of the source, which are not always exact repeats. Equal values may be shown once. Records with an inconclusive call do not appear. The source made the active and inactive calls. The calls were made as follows: active = hit-call score of the fitted dose curve at least 0.9, where 1 is the maximum; inconclusive = response in the unintended direction; inactive = score below 0.9.

Test: TOX21_p53_BLA_p5_viability: Viability Assessment in the Tox21 HCT-116 p53 Agonism Beta-lactamase Assay, Phase 5 (AID 2283600)
Source text: TOX21_p53_BLA_p5 is a cell-based, single-readout assay that uses HCT116, a human intestinal cell line, […] in a 1536-well plate.TOX21_p53_BLA_p5_viability is an assay readout measuring cellular ATP content and detected with CellTiter-Glo Luciferase-coupled ATP quantitation.TOX21_p53_BLA_p5_viability used a type of viability reporter where loss-of-signal activity can be used to understand changes in the cell viability. Furthermore, this assay endpoint can be referred to as a secondary readout, because this assay has produced multiple assay endpoints where this one serves a viability function. To generalize the intended target to other relatable targets, this assay endpoint is annotated to the cell cycle intended target family, where the subfamily is cytotoxicity.
Thawing Method: Place 14 mL of pre-warmed thaw medium into a 15 mL of conical tub. Remove the vial of cells to be thawed from liquid nitrogen and thaw rapidly by placing at 37C in a water bath with gentle agitation for 1-2 minutes. Decontaminate the vial by wiping with 70% ethanol before opening in a biological safety cabinet. Transfer the vial contents drop-wise into 14 mL of thaw medium in a sterile 15-mL conical tub. Centrifuge cells at 900 rpm for 4 minutes and resuspend in thaw medium. Transfer contents to the T75 tissue culture flask containing Thaw Medium and place flask in a humidified 37C/5% CO2 incubator. Switch to growth medium at first passage.Propagation Method: Aspirate medium, rinse once in DPBS, add 0.25% Trypsin/EDTA and swirl to coat the cell evenly. Add an equal volume of Growth Medium to inactivate Trypsin after 2-3 minutes incubation at 37C. Centrifuge cells at 900 rpm for 4 minutes and resuspend in growth medium. Cell should be passage or fed at least twice a week.Assay Protocol: Harvest cells from culture in growth medium and resuspend in assay medium. 2.2 Dispense 4000 cells/5 uL/well into 1536-well black/clear bottom plates using a Multidrop dispenser. After the cells were incubated at 37C for 5 hours, 23 nL of compounds dissolved in DMSO were transferred to the assay plate by a PinTool resulting in a 217-fold dilution. Incubate the plates for 16 hours at 37C, 5% CO2. Add 1 uL of 6X LiveBLAzer FRET B/G (CCF4-AM) Substrate Mixture to each well using a BioRAPTR dispenser and incubate the plates at room temperature for 2 hours. Measure fluorescence intensity at 460 and 530 nm emission and 405 nm excitation by an Envision detector. Data is expressed as the ratio of 460nm/530nm emissions. Add 4 uL of Cell-titer Glo to each well using BioRAPTR and incubate the plates at room temperature for […]. For cell viability readout that measures cytotoxicity, 4 ul/well of CellTiter-Glo reagent was added into the assay plates using a Flying Reagent Dispenser. After 30 min incubation at room temperature, the luminescence intensity in the plates was measured using a ViewLux plate reader.

**Q.** For N=C1N=C(N)c2ccccc21, which outcome is on record?
**A.** inactive

**Q.** With CN(C)CCCNCCCN(C)C as the compound, how does the outcome read?
**A.** inactive

**Q.** Which outcome does the source give for NC(=O)c1cnccn1 here?
**A.** inactive

**Q.** For FC(F)(F)c1ccc(Cl)c(Cl)c1, which outcome is on record?
**A.** inactive

**Q.** Which outcome does the source give for CC(C)COC(=O)c1ccccc1 here?
**A.** inactive

**Q.** With CC(C)(C)c1cccc(O)c1 as the compound, how does the outcome read?
**A.** inactive

**Q.** For CC(C)Cc1ccc(C(C)C(=O)O)cc1 (stereo not given), which outcome is on record?
**A.** inactive

**Q.** Which outcome does the source give for [Cu+] here?
**A.** inactive

**Q.** For C=C(C)C(=O)OCCN(C)C, which outcome is on record?
**A.** inactive

**Q.** Which outcome does the source give for CC(C)Cc1ccccc1 here?
**A.** inactive

**Q.** For CCCCCCCCCCCCCCCCCC(=O)OCCCCCCCCCCCCCC(C)C, which outcome is on record?
**A.** inactive

**Q.** For O=C(c1ccc(OCCN2CCCCC2)cc1)c1c(-c2ccc(O)cc2)sc2cc(O)ccc12, which AC50 is on record?
**A.** 77.6 µM (active) and 87.9 µM (active) and 41.9 µM (active)

**Q.** Which outcome does the source give for Cc1cccc(O)c1 here?
**A.** inactive

**Q.** Which outcome does the source give for ClCCOCCOCCCl here?
**A.** inactive

**Q.** For CCCCCCCCCCCCOCCOS(=O)(=O)O, which outcome is on record?
**A.** inactive

**Q.** With CC1=CCC(C(C)C)=CC1 as the compound, how does the outcome read?
**A.** inactive

**Q.** With CCOC(=O)CCCCCCCCC(=O)OCC as the compound, how does the outcome read?
**A.** inactive

**Q.** With O=S(=O)(O)c1cc(S(=O)(=O)O)c2c(N=Nc3ccccc3)c(O)ccc2c1 as the compound, how does the outcome read?
**A.** inactive

**Q.** For CCOC(=O)CC1(C)OCC(C)O1 (stereo not given), which outcome is on record?
**A.** inactive

**Q.** Which outcome does the source give for O=C(O)c1ccco1 here?
**A.** inactive

**Q.** For OC[C@@H](O)[C@H](O)[C@@H](O)[C@@H](O)CO, which outcome is on record?
**A.** inactive

**Q.** For c1ccc2scnc2c1, which outcome is on record?
**A.** inactive

**Q.** For CCCCCCOc1ccc(O)cc1, which outcome is on record?
**A.** inactive

**Q.** With NC(N)=NC(N)=NCCc1ccccc1 as the compound, how does the outcome read?
**A.** inactive

**Q.** With O=c1cc(-c2ccc(O)cc2)oc2cc(O)cc(O)c12 as the compound, how does the outcome read?
**A.** inactive

**Q.** With NC(=O)c1cccnc1 as the compound, how does the outcome read?
**A.** inactive

**Q.** For COc1ccc2[nH]cc(CCNC(C)=O)c2c1, which outcome is on record?
**A.** inactive

**Q.** With c1ccc(Cc2ccccc2)cc1 as the compound, how does the outcome read?
**A.** inactive

**Q.** For C[C@H](CCC(=O)O)[C@H]1CC[C@H]2[C@@H]3CC[C@@H]4C[C@H](O)CC[C@]4(C)[C@H]3CC[C@]12C, which AC50 is on record?
**A.** 16.3 µM (active)

**Q.** With COC(=O)C(C)Oc1ccc(Oc2ncc(C(F)(F)F)cc2Cl)cc1 (stereo not given) as the compound, how does the outcome read?
**A.** inactive

**Q.** With COc1ccccc1NC(=O)CC(C)=O as the compound, how does the outcome read?
**A.** inactive

**Q.** Which outcome does the source give for O=C(O)c1cccc(Cl)n1 here?
**A.** inactive

**Q.** Which outcome does the source give for COc1ccc(C(C)=O)cc1 here?
**A.** inactive

**Q.** Which outcome does the source give for C=CC(O)CCCCC (stereo not given) here?
**A.** inactive

**Q.** Which outcome does the source give for NC(N)=S here?
**A.** inactive

**Q.** Which outcome does the source give for CCCCCCCC(=O)N(C)C here?
**A.** inactive

**Q.** With CCCCCC(=O)O[C@]1(C(C)=O)CC[C@H]2[C@@H]3CCC4=CC(=O)CC[C@]4(C)[C@H]3CC[C@@]21C as the compound, how does the outcome read?
**A.** inactive

**Q.** With O=S1(=O)CC=CC1 as the compound, how does the outcome read?
**A.** inactive

**Q.** With CC(C)OB(OC(C)C)OC(C)C as the compound, how does the outcome read?
**A.** inactive

**Q.** For CC/C=C\CCCCO, which outcome is on record?
**A.** inactive
